Results as given in the supplement of paper PMC7393113.
± gives the standard deviation of the averaged measurements.

Tested on: iBMDM (immortalised mouse bone-marrow-derived macrophages), LPS-stimulated
Test: mitochondrial superoxide (MitoSOX fluorescence) fold increase over unstimulated control; higher = more LPS-induced mitochondrial ROS (less inhibition)
Conditions: inhibitor concentration: 500 nM; LPS: 100 ng/ml; time after LPS: 4 h
Outline: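 Immortalised mouse bone-marrow-derived macrophages in black 96-well plates were kept in phenol-red-free 1% FCS/DMEM for 20 h, pretreated 30 min with kinase inhibitors (500 nM), loaded with 1 μM MitoSox for 10 min and then given LPS (100 ng/ml). Fluorescence at excitation/emission 510/580 nm was read on a ClarioStar plate reader every 60 min for 4 h, with wells in triplicate. Mitochondrial superoxide is given as fold induction over untreated macrophages, averaged across replicates.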

| SMILES | mitochondrial superoxide |
| --- | --- |
| COc1ccc2c(c1)c(C1=C(c3c[nH]c4ccccc34)C(=O)NC1=O)cn2CCCN(C)C | 1.36 ± 0.042 |
| COc1ccc(CNC(=O)Nc2ncc([N+](=O)[O-])s2)cc1 | 1.6 ± 0.096 |
| CN1CCC(CNc2ccc3ncc(-c4cccc(OC(F)(F)F)c4)n3n2)CC1 [SGI-1776 free base] | 1.33 ± 0.071 |
| S=C(NCc1ccc2c(c1)OCO2)N1CCN(c2ncnc3c2oc2ccccc23)CC1 [Amuvatinib (MP-470)] | 1.15 ± 0.063 |
| COc1ccc(-c2nc(N3CCOCC3)c3sc(CN(C)c4ncc(C(=O)NO)cn4)cc3n2)cn1 | 1.77 ± 0.17 |
| CCn1c(-c2nonc2N)nc2c(C#CC(C)(C)O)ncc(OC[C@H]3CCCNC3)c21 | 1.49 ± 0.019 |
| CNC(=O)CN1CCC(Oc2cc3c(Nc4cccc(Cl)c4F)ncnc3cc2OC)CC1 [AZD8931 (Sapitinib)] | 1.37 ± 0.046 |
| O=C(c1ccc(Nc2nccc(-c3cc4ccccc4s3)n2)cc1)N1CCC(N2CCCC2)CC1 [IKK-16 (IKK Inhibitor VII)] | 1.16 ± 0.17 |
| Oc1ccc2ccccc2c1SSc1c(O)ccc2ccccc12 | 1.32 ± 0.015 |
| CCCS(=O)(=O)Nc1ccc(F)c(C(=O)c2c[nH]c3ncc(Cl)cc23)c1F | 1.34 ± 0.21 |
| Cc1[nH]c(/C=C2\C(=O)Nc3ccccc32)c(C)c1CCC(=O)O [TSU-68 (SU6668, Orantinib)] | 2.16 ± 0.12 |
